The whole screen tested about 340,000 compounds, of which about 8,500 (2.5%) were called active. The list comes from a sample in which actives are over-represented; it also holds similar structures and randomly drawn compounds. Values without a mark were called inactive.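 The calls were made as follows: active = melting temperature shift of at least 10% of the positive control shift, at one fixed dose; inactive = the rest.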

The subject of this test is Glutamate receptor ionotropic, NMDA 3A (GRIN3A) ligand-binding domain. Put plainly: NR3A LBD thermal stabilization by compounds – biophysical, differential scanning fluorimetry, uHTS, primary screen (AID 1259313). Conditions: at 25 µM, active compounds read high, 0% = protein alone, 100% = glycine-bound protein. A general note: DSF heats the sample and reads unfolding from a dye or from intrinsic fluorescence.
For the compound `CCn1c(SCC(=O)c2ccc3ccccc3c2)nnc1-c1cccs1`, the Tm shift relative to glycine control was -0.65%. The figure for `Cc1csc(NC(=O)c2ccc(-c3ccc(Cl)cc3Cl)o2)n1` is -7.24%. The figure for `Cc1cccc(Nc2nc(NCCO)nc(N3CCCC3)n2)c1` is -4.68%; for `Cc1cc(C)c2cc(CN(Cc3cccs3)Cc3nnnn3CC3CCCO3)c(=O)[nH]c2c1` (stereo unspecified) it is -5.51%; for `Oc1ccc(-c2cccc(-c3ccc(O)cc3)c2)cc1` it is 31.9% (active). Next, `Cc1ccc(C(=O)OCC(=O)Nc2ccc(Cl)cn2)cc1S(=O)(=O)N1CCOCC1`: 3.32%. Regarding `O=C(Nc1ccc(N2CCOCC2)nc1)c1c(F)cccc1F`, the Tm shift relative to glycine control is 1.58%.

As to `N/C(=N\S(=O)(=O)c1cc(C(F)(F)F)cc(C(F)(F)F)c1)c1cccs1`, the Tm shift relative to glycine control was -1.45%. Consider `O=C(Nc1ccccc1Cl)Nc1cccc2cccnc12`, for which the Tm shift relative to glycine control is 39.4% (active). Next, `CN(NS(=O)(=O)c1cccs1)c1ncc(C(F)(F)F)cc1Cl`: -0.95%. The figure for `O=C(COC(=O)C1CCN(S(=O)(=O)c2ccc3c(c2)OCCO3)CC1)Nc1ccccc1OC(F)F` is 10.1% (active); for `N#Cc1c(N)n(CCOC(=O)c2ccc(Cl)cc2)c2nc3ccccc3nc12` it is 35.9% (active). The figure for `COc1cc(CO)ccc1OCC(=O)Nc1cccc2ccccc12` is 1.02%; for `Cc1cccc(OCc2nnc(SCn3nnc4ccccc4c3=O)o2)c1` it is -0.61%; for `N/C(=N\c1nc2ccccc2o1)NC(=O)C(Cc1ccccc1)N1C(=O)c2ccccc2C1=O` (stereo unspecified) it is -1.81%. As to `O=C1CC(c2cccc(Cl)c2)CC(O)=C1C=Nc1ccccc1` (stereo unspecified), the Tm shift relative to glycine control was -0.75%.

Consider `O=C(COC(=O)/C=C/c1cccc(Cl)c1)NCCc1ccccc1`, for which the Tm shift relative to glycine control was 0.53%. Take `CC(C)Oc1ccc(CC(=O)NNC(=S)Nc2ccc(Br)cc2)cc1`: the Tm shift relative to glycine control was -3.79%. As for `O=C(CSCc1ccc([N+](=O)[O-])cc1)Nc1cccc(C(=O)Nc2ccccc2C(=O)O)c1`, the Tm shift relative to glycine control was 11.3% (active). In the case of `Cc1cc(C(=O)CC#N)c(C)n1CC(F)(F)F`, the Tm shift relative to glycine control is 0.49%. The figure for `Cc1cc(F)ccc1S(=O)(=O)Nc1ncnc2scc(-c3ccc(F)cc3)c12` is 10.2% (active). The figure for `O=C1NC(c2ccncc2)Nc2sc3c(c21)CCCC3` (stereo unspecified) is 0.51%; for `COc1ccc(Br)cc1C(=O)NC(=S)Nc1cc(-c2nc3ccccc3[nH]2)ccc1C` it is 25.9% (active); for `CCCCn1c(SCc2ncc(-c3ccccc3)o2)nc2cc(S(N)(=O)=O)ccc21` it is -10.6%. The figure for `NC(=O)C1(Nc2ccc(-c3ccccc3)cc2)CCCC1` is 2.37%; for `N#CCOc1ccc(C2=NO[C@@H]3[C@@H]4C[C@@H]([C@H]5C(=O)N(c6ccc7c(c6)OCO7)C(=O)[C@@H]45)[C@H]23)cc1` it is -1.3%. Consider `COc1ccc(NCc2nnc(SCc3ccccc3)n2-c2ccc(OC)cc2)cc1`, for which the Tm shift relative to glycine control is -0.87%.

In the case of `CC(=O)Nc1ccc(S(=O)(=O)NC(C)C(=O)OCCOc2ccc(F)cc2)cc1` (stereo unspecified), the Tm shift relative to glycine control was 22.1% (active).

`COC(=O)c1ccc(CN(c2ccccc2OC)S(=O)(=O)c2cccs2)o1`: the Tm shift relative to glycine control was 0%. For `O=C(O)C(CCc1ccccn1)c1ccccc1` (stereo unspecified), the Tm shift relative to glycine control was 0.46%. Consider `C#CCOCCOCCOCCNc1nc(N2CCN(C(=O)Cn3cc(CCO)nn3)CC2)nc(N2CCN(C(=O)[C@H](CCCCN)n3cc(CCCC)nn3)CC2)n1`, for which the Tm shift relative to glycine control was 0.76%. With `O=C(NCc1ccccc1)[C@H]1C[C@@H]1[C@H](NP(=O)(c1ccccc1)c1ccccc1)c1ccccc1`, the Tm shift relative to glycine control was -1.54%.

Regarding `CN(c1ccccc1)S(=O)(=O)c1ccc(C(=O)NCCc2ccccc2)cc1`, the Tm shift relative to glycine control is -0.95%. The figure for `Cc1ccc(-n2ncc3c(=O)[nH]cnc32)c(C)c1` is -2.15%; for `O=C(NC1(C(F)(F)F)NC(=O)N(C2CCCCC2)C1=O)c1ccco1` (stereo unspecified) it is 1.55%. The figure for `O=C(NCCCN1CCOCC1)C1CCCN(S(=O)(=O)N2CCCCC2)C1` (stereo unspecified) is -1.39%; for `O=P(O)(CP(=O)(c1ccccc1)c1ccccc1)c1ccccc1O` it is -4.72%. The figure for `O=C(c1cc(-c2cccc(O)c2)on1)N1CCc2ccccc2C1` is -13.5%. As for `OCCNc1nc(Nc2ccc(Cl)c(Cl)c2)nc2ccccc12`, the Tm shift relative to glycine control was 15.3% (active). The figure for `CC(OC(=O)c1cc2ccccc2[nH]1)C(=O)N(C)c1ccccc1` (stereo unspecified) is -1.09%; for `CC(C)c1ccc(S(=O)(=O)N2CCN(C(C)C(=O)NC3CCCC3)CC2)cc1` (stereo unspecified) it is -0.92%; for `CCOc1ccc(C(=O)Nc2c3c(nn2-c2ccccc2)CS(=O)(=O)C3)cc1` it is -0.47%. The figure for `Cc1ccc2cc(C)c(N3CCN(c4ccc(F)cc4)CC3)nc2c1` is 1.71%; for `CN(C)CCCNC(=S)NCc1ccc(Cl)cc1` it is 2.67%. The figure for `O=C(N/N=C/c1sc(N2CCCCC2)nc1-c1cccs1)c1cccnc1` is -0.4%.

As for `CC(C(=O)Nc1ccccc1-c1ccccc1)N1CCOCC1` (stereo unspecified), the Tm shift relative to glycine control is -18.3%.

For the origin of these results see PubChem BioAssay AID1259313 (Sanford-Burnham Center for Chemical Genomics, 2017).
